From PubChem BioAssay (NCATS)
Records with an inconclusive call do not appear. Entries that show only a call come without a potency. Calls of active or inactive are those of the source. Calls follow the shape of the dose curve; as a rule, active = well fitted inhibition curve with a large enough effect; inconclusive = small, poorly fitted or top-dose-only effect; inactive = flat fitted curve, though single readings scatter.

test system: Zika virus NS2B-NS3 protease; assay: Primary screen GU AMC qHTS for Zika virus inhibitors (AID 1347154); conditions: Zika NS2B-NS3 unlinked protease, AMC fluorogenic substrate; series mostly up to 54.1 µM; also: nearly all actives have a fitted effect of over 70% in size
Procedure, shortened: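 Fluorogenic AMC-substrate cleavage by noncovalent NS2B-NS3 protease complex (25 nM, pH 8.0 Tris buffer with Tween 20) followed for 15 minutes at room temperature (~20% conversion). Percent inhibition from ex340/em450 signal change, fitted by 4-parameter Hill equation.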

Row | SMILES | Potency
1 | OCCOCCN1CCN(C2=Nc3ccccc3Sc3ccccc32)CC1 | inactive
2 | COc1ccc(C(=O)c2ccccc2O)c(O)c1 | inactive
3 | CCN1CCCC(OC(=O)C(c2ccccc2)c2ccccc2)C1 (centres undefined) | inactive
4 | CC(CNC1CCCCC1)OC(=O)c1ccccc1 (centres undefined) | inactive
5 | C[N+]1(CC2COC(c3ccccc3)(C3CCCCC3)O2)CCCCC1 (centres undefined) | inactive
6 | CC(C)Nc1cccnc1N1CCN(C(=O)c2cc3cc(NS(C)(=O)=O)ccc3[nH]2)CC1 | inactive
7 | COc1ccc(-c2cc(C(F)F)nn2-c2ccc(S(N)(=O)=O)cc2)cc1F | inactive
8 | CCCCCCCC/C=C\CCCCCCCCN | inactive
9 | CC1(C)OC[C@@H]2O[C@@]3(C(=O)O)OC(C)(C)O[C@H]3[C@@H]2O1 | inactive
10 | CC(=O)Nc1ncc([N+](=O)[O-])s1 | inactive
11 | CN1CCN(C2=Nc3cc(F)ccc3Cc3ccccc32)CC1 | inactive
12 | Cl/C(=C\n1cncn1)c1ccc(Cl)cc1Cl | inactive
13 | C[N+]12CCC(CC1)C(OC(=O)C(O)(c1ccccc1)c1ccccc1)C2 (centres undefined) | inactive
14 | N/C(=N\N=C\c1ccc(Cl)cc1)N/N=C/c1ccc(Cl)cc1 | inactive
15 | O=C1OC(CN2CCOCC2)CN1/N=C/c1ccc([N+](=O)[O-])o1 (centres undefined) | inactive
16 | C[C@@H](O)[C@H]1C(=O)N2C(C(=O)O)=C([C@H]3CCCO3)S[C@H]12 | inactive
17 | Cc1cc2c(OCC(CNC(C)(C)C)OC(=O)c3ccccc3)cccc2[nH]1 (centres undefined) | inactive
18 | Nc1nc(-c2ccccc2)c(Br)c(=O)[nH]1 | inactive
19 | CC(O)Cn1cnc2c1c(=O)n(C)c(=O)n2C (centres undefined) | inactive
